From PubChem
A selection: hits, their analogues and other compounds. The true share with any hit is near 6.4%.
RORg inh – ROR gamma (mouse) transcription inhibition | Drosophila S2 Gal4-RORgamma UAS-luciferase reporter, 20 h | AID 2551 | P51450 | Potency, µM (doses to about 53.6 µM), most hits filed as inhibitors | 310,000 tested, 5.4% active; note: nearly all actives have a fitted effect of over 60% in size
Target sequence (P51450 whole entry, looked up, the tested form may be a part): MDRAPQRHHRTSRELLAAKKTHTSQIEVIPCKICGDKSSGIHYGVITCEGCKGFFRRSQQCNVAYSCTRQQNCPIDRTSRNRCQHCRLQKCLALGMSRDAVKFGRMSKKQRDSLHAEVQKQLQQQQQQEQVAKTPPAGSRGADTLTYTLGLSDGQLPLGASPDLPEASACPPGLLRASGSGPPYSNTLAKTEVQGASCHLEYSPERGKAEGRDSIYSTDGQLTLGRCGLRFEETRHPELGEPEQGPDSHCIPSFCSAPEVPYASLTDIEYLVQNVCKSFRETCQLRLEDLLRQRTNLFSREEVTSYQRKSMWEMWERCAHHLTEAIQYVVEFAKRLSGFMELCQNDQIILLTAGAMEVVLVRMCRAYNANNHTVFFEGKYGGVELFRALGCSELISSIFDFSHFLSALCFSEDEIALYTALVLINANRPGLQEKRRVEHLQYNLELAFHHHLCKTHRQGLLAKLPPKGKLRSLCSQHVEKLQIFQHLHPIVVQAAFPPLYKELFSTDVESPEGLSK
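Stably transfected Drosophila Schneider cells are the test system, with ROR gamma fused to Gal4 and luciferase under UAS control; luminescence is read after 20 hr of 700 uM copper sulfate induction at ambient temperature.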
VP16 counter – Gal4-VP16 reporter inhibition counter-screen. 310,000 tested, 3.5% active. Potency, µM (top dose mostly 53.6 µM), most hits filed as inhibitors. Drosophila S2 Gal4-VP16 UAS-luciferase, luminescence, 20 h. AID 2546;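 note: Gal4-VP16 expression switched on by copper sulfate through the metallothionein promoter; nearly all actives have a fitted effect of over 50% in size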
Luc counter – counter-screen: inhibitors of Kinase-Glo firefly luciferase; 200,000 tested, 0.28% active; Potency, µM (doses to about 38.3 µM), hits mostly inhibitors; Kinase-Glo luciferase, ATP luminescence, 8 min; AID 1379; Q27757; note: nearly all actives have a fitted effect of over 60% in size
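Kinase-Glo luciferase light output from ATP and luciferin was measured with 10 uM ATP, within the enzyme's linear range. Buffer: 50 mM imidazole pH 7.2, 50 mM KCl, 7 mM MgCl2, 0.01% Tween 20, 0.05% BSA; luminescence read after 8 min at ambient temperature.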
Large screens that a line does not name were inactive. Calls come from the whole dose curve; as a rule, active = well fitted curve in the direction sought with a large enough effect; inconclusive = small, poorly fitted or top-dose-only effect, or another doubt; inactive = no such curve, though single readings can be large; an effect the other way counts as inactive or inconclusive.

CCCCNc1nc(C)nc2c1nc(-c1ccccc1)n2CCN1CCCCC1	RORg inh 14µM
CO[C@H]1COC(=O)C/C=C\[C@H](C)[C@@H](OC)COC(=O)[C@@H](C)NC(=O)C/C=C\[C@@H]1C	none (no result: Luc counter)
O=C(c1cncc(Br)c1)N1CCN(S(=O)(=O)c2ccc(Cl)cc2)CC1	none (no result: Luc counter)
CCCOc1ccc(NC(=O)c2c(-c3ccccc3)noc2C)cc1	none
O=C(NNC(=O)c1ccc([N+](=O)[O-])cc1)c1ccc(Br)cc1	none (no result: Luc counter)
O=C(NCCCn1ccnc1)c1nn2c(C(F)(F)F)cc(-c3ccc(Br)cc3)nc2c1Cl	RORg inh inconclusive, VP16 counter inconclusive
CC(C)NC(=O)Cn1cc(C(=O)C(=O)N2CCOCC2)c2ccccc21	none (no result: Luc counter)
COc1cccc(/C=N/N2C(=O)CSC2=S)c1O	RORg inh 4µM, VP16 counter 4.5µM
CCc1c(C)sc(NC(=S)N2CCN(C(=O)C3CCCO3)CC2)c1C(=O)OC (configuration not stated)	none (no result: Luc counter)
CCc1ccc(NC(=O)C2CCN(S(=O)(=O)c3ccc4c(c3)CC(C)N4C(C)=O)CC2)cc1 (configuration not stated)	VP16 counter inconclusive (no result: Luc counter)
COc1ccc(F)cc1S(=O)(=O)Nc1ccccc1C(=O)O	none (no result: RORg inh, VP16 counter)
O=C(NC(=S)N1CCN(c2ccc(Cl)cc2[N+](=O)[O-])CC1)c1ccco1	RORg inh 0.28µM, VP16 counter 0.25µM
COc1ccc(C(=O)NCC(=O)N/N=C/c2ccco2)cc1OC	none (no result: Luc counter)
COc1ccc(Cc2ccc3[nH]c(=O)cc(C)c3c2)cc1S(=O)(=O)O	none (no result: RORg inh, VP16 counter)
Cc1cccc(NC(=O)N2CCC(c3nc4ccccc4o3)CC2)c1	none
O=C(Nc1cc(S(=O)(=O)Nc2ccc(Cl)cc2)ccc1O)c1ccc(S(=O)(=O)N2CCCCCC2)cc1	RORg inh inconclusive, VP16 counter inconclusive
Cc1cc(C(=O)COC(=O)C2COc3ccccc3O2)c(C)n1CC1CCCO1 (configuration not stated)	none
Cc1cccc(NC(=S)N/N=C/c2ccc(Cl)c([N+](=O)[O-])c2)c1	RORg inh 1.58µM, VP16 counter 3.98µM
CCc1ccc(OCC(=O)NC(=S)Nc2cccc(CO)c2)c(Br)c1	RORg inh 11µM, VP16 counter 10µM
CCC1C/C(=C\c2cccnc2)C(=O)/C(=C/c2cccnc2)C1 (configuration not stated)	RORg inh 5.6µM, VP16 counter 1.8µM
CN1CCc2c(sc3c2C(=O)NC(c2ccccn2)N3)C1 (configuration not stated)	none
CCOC(=O)c1[nH]c2ccc(OC)cc2c1NC(=S)N1CCN(c2cccc(C)c2C)CC1	RORg inh 4.5µM, VP16 counter inconclusive
CSc1nc(O)c(N=Nc2ccc(F)cc2F)c(=O)[nH]1	RORg inh inconclusive, VP16 counter 10µM (no result: Luc counter)
CCN(CC)C(=O)COc1ccc(-c2nnc(Nc3ccc(OC)c(C(=O)NC)c3)c3ccccc23)cc1	none (no result: Luc counter)
Cc1ccccc1C(=O)NNc1ncnc2c1cnn2C	RORg inh inconclusive
C/C(=N\NC(=O)c1ccncc1)C12CC3CC(CC(C3)C1)C2	none
C=CCc1ccc(O)c(-c2ccc(O)c(CC=C)c2)c1	RORg inh inconclusive, VP16 counter 22µM (no result: Luc counter)
OC(c1ccccc1)(c1ccccc1)C1CCN(C(=S)NC2CCCC2)CC1	RORg inh 20µM
CCOc1ccc(-n2c(SCC(=O)N3CCC(C(=O)O)CC3)nc3ccccc3c2=O)cc1	none (no result: Luc counter)
Cc1ccc(N2C(=O)C3CCCN3C2=S)cc1C (configuration not stated)	none (no result: Luc counter)
O=C1CNC(=O)/C(=C/c2cccs2)N1	none
COCCn1c(-c2cccc([N+](=O)[O-])c2)nc2c1c(=O)[nH]c(=O)n2Cc1ccccc1	none
Cc1cccc(N=C2NC(=O)/C(=C/c3cccs3)S2)c1	RORg inh inconclusive, VP16 counter 12.6µM
COc1ccc(C(=O)N2CCC3(CCCN(Cc4ccccc4OC)C3)CC2)cc1	none
O=C(/C=C/c1ccccc1)NC(=S)Nc1ncccn1	none (no result: Luc counter)
O=C(NC1CCCCC1)C(c1ccccc1)N(Cc1cccnc1)C(=O)c1csnn1 (configuration not stated)	none (no result: Luc counter)
CN1CCN(CCCN2c3ccccc3Sc3ccccc32)CC1	none
CCOC(=O)CSc1nnc(CNC(=O)c2ccc([N+](=O)[O-])cc2)n1C	none
COc1cccc(-c2csc(N3CCN(C(=O)Nc4ccccc4Cl)CC3)n2)c1	RORg inh inconclusive
COc1ccc(Oc2ncc3nc(-c4cccc(C#N)c4)c(=O)n(C)c3n2)cc1	none (no result: Luc counter)
CCNC(=S)N=Nc1c(O)n(Cc2ccc(Cl)cc2)c2ccccc12	RORg inh 4.47µM, VP16 counter inconclusive
Cc1ccc(-n2sc3ccccc3c2=O)cc1S(=O)(=O)N1CCCCC1	none (no result: VP16 counter)
CCCCc1ccc(/C=C(\C#N)C(N)=S)s1	RORg inh 7.1µM, VP16 counter inconclusive
NS(=O)(=O)c1ccc(CNC(=O)c2cc(=O)c3ccccc3o2)cc1	none (no result: Luc counter)
Cc1cc(OC(=O)c2cc([N+](=O)[O-])ccc2Cl)c([N+](=O)[O-])c(=O)[nH]1	none (no result: Luc counter)
CCOc1ccc(CCNC(=O)c2sc3nc4n(c(=O)c3c2C)CCC4)cc1	none (no result: Luc counter)
COc1ccc(C2CC(O)(c3ccccc3)Oc3cc(OC)cc(OC)c32)cc1 (configuration not stated)	RORg inh inconclusive (no result: Luc counter)
O=C(CSc1nnc(NC(=O)c2ccc3c(c2)OCO3)s1)NCc1ccco1	RORg inh 13µM, VP16 counter inconclusive
CC(=O)Nc1ccc(NCc2ccc(C)s2)cc1	none (no result: Luc counter)
Cc1cc(C)c(C#N)c(SCc2cn3c(C)cccc3n2)n1	RORg inh 11µM, VP16 counter inconclusive
O=C(NCCCN1CCOCC1)c1cccnc1SCc1ccccc1Cl	none
O=C(N=Nc1c(O)[nH]c2ccccc12)c1ccc(CN2CCOCC2)cc1	none
Cc1cccc(-n2c(-c3csc(C(C)C)c3)n[nH]c2=S)c1	RORg inh 1.6µM, VP16 counter inconclusive
Cc1cccc(N(C(=O)C(F)(F)F)C(C(=O)NC2CCCCC2)c2cccs2)c1 (configuration not stated)	VP16 counter inconclusive
COc1ccc2c(=O)c(-c3nc(C)cs3)coc2c1	RORg inh 1.3µM, VP16 counter 2.2µM, Luc counter inconclusive
Clc1ccc(-c2noc(CN3CCCC3)n2)cc1	none (no result: VP16 counter)
CC1CN(c2nc3ccccc3nc2SCC(=O)Nc2ccc(F)cc2)CC(C)O1 (configuration not stated)	none (no result: Luc counter)
Cc1cc(C)c(NC(=S)NCC2CCN(C(C)c3ccccc3)C2)c(C)c1 (configuration not stated)	RORg inh 7.94µM, VP16 counter inconclusive (no result: Luc counter)
CC(C)COc1ccc(C(=O)Nc2ncn[nH]2)cc1	RORg inh 2.82µM, VP16 counter 3.55µM (no result: Luc counter)
CCN(CC)C(=O)c1[nH]cnc1C(=O)N[C@@H](Cc1ccccc1)C(=O)OCc1ccccc1	RORg inh 14µM, VP16 counter inconclusive (no result: Luc counter)
O=C(CC1SC(N2CCOCC2)=NC1=O)Nc1cc([N+](=O)[O-])ccc1Cl (configuration not stated)	none
COc1cc(/C=N/NC(N)=S)ccc1OCc1ccc(C)cc1	RORg inh 7.1µM, VP16 counter 8.9µM
CCn1ccc(C(=O)NC2=NCCS2)n1	none
Cc1cc2c(cc1S(=O)(=O)C(C)CC(=O)NCc1ccco1)OCC(=O)N2 (configuration not stated)	none (no result: Luc counter)
Cc1cc(N2CCN(C)CC2)ccc1NC(=O)c1cccc(S(=O)(=O)N2CCc3ccccc3C2)c1	RORg inh inconclusive, VP16 counter inconclusive
